The test relates to Leishmania donovani. As to the kind of experiment: Leishmania intramacrophage assay. In kind it is functional, organism-based. Also on record: scale not given: in the data most compounds retested in dose-response had high values.

Screen size: about 69,000 compounds; about 1,000 (1.4%) showed an effect of 50% or more. The list comes from a sample in which strong results are over-represented; it also holds similar structures and randomly drawn compounds.

For the compound `O=C(c1ccccc1OCC1CC1)N1CCCC(n2ccnc2)C1` (stereo unspecified), the “Percent Effect” value (30 µM, 30.03 µM) is reported as 5.028%.
As for `Cc1cc(C)n(-c2nc(NCCCO)c3c4c(sc3n2)CCCC4)n1`, under “30.3 µM, […]”, the “Percent Effect” value was 97.76%.
Take `Cc1cc(C)n(C2=NC(NCCC(C)C)c3c(sc4c3CCCC4)N2)n1` (stereo unspecified): the “Percent Effect” value (30.3 µM, […]) was determined as 29.71%.
Turning to `Cc1nc(CN2CCCC2C(=O)OCc2ccccc2)oc1C` (stereo unspecified), for the setting “30.3 µM, […]”, the “Percent Effect” value turned out to be 0.6047%.
For `O=C1NCCN1C1CCN(Cc2nc(-c3ccc(F)cc3)no2)CC1`, the “Percent Effect” value (30 µM) is on record as 36.95%.
On to `Fc1ccc(-c2noc(CN3CCC(c4cc[nH]n4)CC3)n2)cc1`, for which the “Percent Effect” value (30.3 µM, […]) is given as 54.52%.
Still for that read-out and setting: for `Cc1ccccc1-c1noc(CN2CCC(c3ccn[nH]3)CC2)n1` the value was -17.93%.
Regarding `Cc1cccc(-c2noc(CN3CCC(c4ccn[nH]4)CC3)n2)c1`, the “Percent Effect” value (30.3 µM, […]) was 43.8%.
With `c1ccc(-c2noc(CN3CCC(c4ccn[nH]4)CC3)n2)cc1`, for the setting “30 µM, 30.03 µM”, the “Percent Effect” value is 52.27%.
In the case of `Cc1ccc(-c2noc(CN3CCC(c4ccn[nH]4)CC3)n2)cc1`, the “Percent Effect” value (30.3 µM, […]) came to 12.54%.
For the compound `c1ccc(-c2cc(CN3CCC(c4ccn[nH]4)CC3)on2)cc1`, the “Percent Effect” value (30 µM, 30.03 µM) is listed as 56.61%.
Consider `c1cc(C2CCN(Cc3nc(C4CC4)no3)CC2)[nH]n1`, for which, for the setting “30.3 µM, […]”, the “Percent Effect” value amounted to 12.31%.
Take `CC1COCCN1Cc1nc(-c2ccc(F)cc2)no1` (stereo unspecified): where the note is “30 µM”, the “Percent Effect” value turned out to be 12.83%.
In the case of `CC(C)c1cc(C(=O)NCCc2nc(-c3ccncc3)n[nH]2)[nH]n1`, the “Percent Effect” value (30.3 µM, […]) was -0.4105%.
On the same count and under the same terms, in the case of `Cc1cc(SC(C)(C)C)ccc1NC(C)C(=O)NC(N)=O` (stereo unspecified) it was -16.97%.
On to `Cc1nc(C2CCCC2)sc1C(N)=O`, for which the “Percent Effect” value (30.3 µM, […]) was -15.57%.
As to `Cc1cnn(CC2CCCN2c2ncnc3ccsc23)c1` (stereo unspecified), the “Percent Effect” value (30 µM) was determined as 46.26%.
With `CCCNC(=O)COc1cccc(-c2nc(C(C)C)no2)c1`, the “Percent Effect” value (30.3 µM, […]) came to 13.17%.
Regarding `CCC(Nc1nc(CCN)nc2ccccc12)c1cccs1` (stereo unspecified), the “Percent Effect” value (30.3 µM, […]) is 67.47%.
Turning to `NCCc1nc(N[C@@H](CO)c2ccccc2)c2ccccc2n1`, the “Percent Effect” value (30.3 µM, […]) is 7.922%.
The same measure, in the same setting: for `CCC(Nc1nc(CCN)nc2ccccc12)c1cc(C)ccn1` (stereo unspecified) the value was 19.32%; for `CC1c2ncc(Cn3cccn3)n2CCN1S(=O)(=O)C1CC1` (stereo unspecified), 4.524%.
On to `Cc1ccc2oc(CN3CCC(C(=O)O)(n4ccnc4)CC3)c(C)c2c1`, for which the “Percent Effect” value (30.3 µM, […]) is on record as 21.21%.
The same measure, in the same setting: in the case of `CN(C)C[C@@H]1C[C@@H]2CN(Cc3nccn3C)CC[C@@H]2N1CC1CC1` it was 27%; in that of `CC(C)C(=O)N1CCN(c2ncnc3cc4c(cc23)OCCO4)CC1`, 56.87%.
Take `CC(=O)N1CCN(c2ncnc3cc4c(cc23)OCCO4)CC1`: the “Percent Effect” value (30.3 µM, […]) was found to be 39.4%.
Take `CCC(=O)N1CCN(c2ncnc3cc4c(cc23)OCCO4)CC1`: the “Percent Effect” value (30.3 µM, […]) is recorded as -95.64%.
Turning to `COc1cc2cc(C(=O)N[C@@H](C)C(=O)O)n(C)c2c(OC)c1OC`, the “Percent Effect” value (30 µM, 30.03 µM) is given as 2.156%.
Turning to `O=C(c1cccnc1)N1CCc2onc(CN3CCCC3)c2C1`, the “Percent Effect” value (30.3 µM, […]) amounted to 14.82%.
As for `Cc1nnc2n1CCN(CC(O)CN1CCC(C)CC1)C2` (stereo unspecified), the “Percent Effect” value (30.3 µM, […]) is recorded as 33.92%.
As for `CCC(CN1CCCC1)n1cncc1-c1cnn(-c2ccc(F)cc2)c1.Cl` (stereo unspecified), the “Percent Effect” value (30.3 µM, […]) was 14.1%.
For the compound `COc1c(C)cnc(CN(C)C2CCOC3(CCOCC3)C2)c1C` (stereo unspecified), the “Percent Effect” value (30.3 µM, […]) is recorded as 5.753%.
Regarding `COc1c(C)cnc(CN(C)C2CCCCC2)c1C`, the “Percent Effect” value (30.3 µM, […]) was determined as 77.94%.
For `COc1c(C)cnc(CN(C)C2CCN(C3CCOCC3)CC2)c1C`, for the setting “30.3 µM, […]”, the “Percent Effect” value turned out to be 38.73%.
As for `CC(Cn1cccn1)C(=O)N1CCCN(Cc2cscn2)CC1` (stereo unspecified), the “Percent Effect” value (30.3 µM, […]) turned out to be 10.45%.
`O=C(c1cccs1)N1CCc2c(nc(N3CCCC3)[nH]c2=O)C1`: the “Percent Effect” value (30.3 µM, […]) is given as -25.29%.
As to `CN(C)C(=O)C1CCN(Cn2nc(-c3ccc(F)cc3)oc2=O)CC1`, the “Percent Effect” value (30 µM) is on record as -5.064%.
Consider `c1cnnc(N2CCCC(NCc3nc(-c4ccsc4)no3)C2)c1` (stereo unspecified), for which the “Percent Effect” value (30.3 µM, […]) was found to be 12.92%.
In the case of `CC(NCc1ccncc1)c1ccc(N2CCN(C)CC2)c(F)c1.Cl` (stereo unspecified), the “Percent Effect” value (30.3 µM, […]) is recorded as -0.6983%.
Same read-out and setting: for `CN1CCN(c2ncc(CNCCCc3cccc(F)c3)cn2)CC1` the value was 20.79%; for `CC(NCc1cnc(N2CCN(C)CC2)nc1)c1ccc(F)cc1` (stereo unspecified), 58.55%.
Still for that read-out and setting: for `Cn1ccnc1CNC1CCCOc2c1ccc1ccccc21` (stereo unspecified) the value was 20.1%; for `Cc1ccc2c(c1)C(NCc1nccn1Cc1ccccc1)CCCO2` (stereo unspecified), 23.59%; for `Cc1ccc2c(c1)OCCCC2NCc1nccn1CC(C)C` (stereo unspecified), 9.865%.
On the same count and under the same terms, in the case of `c1ccc(Cn2ccnc2CNC2CCCOc3ccccc32)cc1` (stereo unspecified) it was 4.41%.
In the case of `Cc1ccc2c(c1)OCCCC2NCc1nccn1Cc1ccccc1` (stereo unspecified), the “Percent Effect” value (30.3 µM, […]) came out at 50.6%.
Regarding `Cc1cccc2c1OCCCC2NCc1nccn1Cc1ccccc1` (stereo unspecified), the “Percent Effect” value (30.3 µM, […]) was found to be 82.89%.
As to `Cc1noc([C@@]23CCO[C@@H]2CCN(C(=O)CCC(C)C)C3)n1`, the “Percent Effect” value (30.3 µM, […]) is reported as -4.868%.
Take `COCCN(CCC#N)S(=O)(=O)c1ccc(F)cc1Cl`: the “Percent Effect” value (30.3 µM, […]) was -7.04%.
As to `Cc1nc(CNC(=O)Cn2nc(-c3ccc(F)cc3)oc2=O)cs1`, under “30 µM, 30.03 µM”, the “Percent Effect” value is reported as -4.773%.
On to `COc1ccc(-c2cn(CCSc3ncn[nH]3)nn2)cn1`, for which the “Percent Effect” value (30.3 µM, […]) was 35.9%.
As to `Cc1nn(C)c(C)c1CN(C(=O)c1cc(Cl)c[nH]c1=O)C(C)C`, where the note is “30.3 µM, […]”, the “Percent Effect” value stood at 14.01%.
`Cc1ncc2c(n1)CCCC2NC(=O)c1ccc(Cn2cccn2)cc1` (stereo unspecified): the “Percent Effect” value (30.3 µM, […]) is 26.01%.
Turning to `COC(=O)Cn1c(=O)cc(C(F)F)c2c(C)nn(CC(F)F)c21`, the “Percent Effect” value (30.3 µM, […]) worked out at 51.48%.
For the compound `CCCn1nc(C)c2c(C(F)F)cc(=O)n(CC(=O)O)c21`, the “Percent Effect” value (30.3 µM, […]) worked out at 18.18%.
On the same count and under the same terms, for `Cc1nn(CC(F)F)c2c1c(C(F)F)cc(=O)n2CC(=O)O` the value was -4.895%.

These data come from ChEMBL document CHEMBL3988442, “University of Dundee, Small-Polar-MMV Screening Library” (2021).
